Assay results from PubChem BioAssay (Tox21).
Results filed as inconclusive are left out. Entries that show only a call come without a potency. Active and inactive are the calls of the source. The call rests on the fitted dose curve; in most records, active means well fitted curve in the direction sought with a large enough effect in the repeat runs; inconclusive means weak or mixed curves; inactive means no such curve, though single readings can be large; an effect the other way counts as inactive or inconclusive.

test: Human pregnane X receptor (PXR) small molecule agonists, qHTS cell viability counter screen (AID 1346977); conditions: PXR-Luc HepG2 viability, CellTiter-Fluor, 24 h; series mostly up to 92.4 µM; further: nearly all actives have a fitted effect of over 50% in size
Method in brief: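 Cytotoxicity counter screen run in the same wells as the PXR luciferase assay, using PXR-Luc HepG2 cells in charcoal-stripped serum medium. Viability: CellTiter-Fluor fluorescence after 24hr compound treatment.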
Potency means the concentration at half of the fitted maximal effect.

Row | Compound | Potency
1 | [C-]1=CC=CC1.[Cl][Zr+2][Cl].c1cc[cH-]c1 | inactive
2 | C[C@@H]1CC2=CC(=O)CC[C@@H]2[C@H]2CC[C@@]3(C)[C@@H](CC[C@]3(C)O)[C@@H]21 | inactive
3 | CNC(=O)Oc1cc(C)cc(C(C)C)c1 | inactive
4 | C[C@]12CC[C@H]3[C@@H](CCC4=CC(=O)CC[C@@H]43)[C@@H]1CC[C@@H]2OC(=O)CCc1ccco1 | inactive
5 | CC(Cc1ccc2c(c1)OCO2)NO (configuration not stated) | inactive
6 | CCO/N=C(\CC)C1=C(O)CC(c2c(C)cc(C)cc2C)CC1=O (configuration not stated) | inactive
7 | COP(=S)(OC)Oc1ccc([N+](=O)[O-])c(C)c1 | inactive
8 | COP(=S)(OC)Oc1nc(Cl)c(Cl)cc1Cl | inactive
9 | CC(=O)C(Cl)C(=O)N(C)C (configuration not stated) | inactive
10 | CC[C@]1(O)CC[C@H]2[C@@H]3CCC4=CCCC[C@@H]4[C@H]3CC[C@@]21C | inactive
11 | c1ccc2c(c1)cc1ccc3cccc4ccc2c1c34 | inactive
12 | CCOP(=S)(OCC)SC(CCl)N1C(=O)c2ccccc2C1=O (configuration not stated) | inactive
13 | Fc1ccc(C(OCCN2CCN(CCCc3ccccc3)CC2)c2ccc(F)cc2)cc1 | 16.8 µM (active)
14 | COC(=O)c1cc(Oc2ccc(Cl)cc2Cl)ccc1[N+](=O)[O-] | inactive
15 | CC(C)=CC1C(C(=O)OC(C#N)c2cccc(Oc3ccccc3)c2)C1(C)C (configuration not stated) | inactive
16 | N#Cc1c2ccccc2cc2ccccc12 | inactive
17 | Clc1ccc(C(Cl)(Cl)Cl)cc1Cl | inactive
18 | O=C(N[C@@H]1N=C(c2ccccc2F)c2cccc3c2N(CC3)C1=O)c1cc2ccccc2[nH]1 | inactive

Row | Compound | Potency
19 | CCN1CCC2(CC1)COc1cc3c(cc12)N(C(=O)c1ccc(-c2ccc(-c4nnc(C)o4)cc2C)cc1)CC3 | 15.9 µM (active)
20 | CC1(C)C(C=C(Cl)Cl)C1C(=O)OC(C#N)c1ccc(F)c(Oc2ccccc2)c1 (configuration not stated) | inactive
21 | CCCCC/C=C\C/C=C\C/C=C\C/C=C\CCCC(=O)NCC(=O)O | inactive
22 | CSC(=O)c1c(C(F)F)nc(C(F)(F)F)c(C(=O)SC)c1CC(C)C | inactive
23 | Nc1nc(N)c(N)c(N)n1 | inactive
24 | Nc1ccc(Cl)cc1C(=O)c1ccccc1F | inactive
25 | CCc1cccc(C)c1N(C(=O)CCl)[C@@H](C)COC | inactive
26 | CC#C[C@]1(O)CC[C@H]2[C@@H]3C[C@H](C)C4=CC(=O)CC[C@]4(C)[C@H]3CC[C@@]21C | inactive
27 | ClC1=C(Cl)[C@]2(Cl)[C@H]3[C@H]([C@@H]4C=C[C@H]3C4)[C@@]1(Cl)C2(Cl)Cl | inactive
28 | CCOC(=O)CCN(SN(C)C(=O)Oc1cccc2c1OC(C)(C)C2)C(C)C | inactive
29 | CCC(C)c1cccc(C(C)CC)c1O (configuration not stated) | inactive
30 | CCC(C)Nc1c([N+](=O)[O-])cc(C(C)(C)C)cc1[N+](=O)[O-] (configuration not stated) | inactive
31 | Cc1c([N+](=O)[O-])c(C)c([N+](=O)[O-])c(C(C)(C)C)c1[N+](=O)[O-] | inactive
32 | Oc1cc(Cl)c(Cl)c(Cl)c1Cl | 29.9 µM (active)
33 | Oc1cc(Cl)cc(Cl)c1 | inactive
34 | C1=CCC=C1 | inactive
35 | COP(=O)(OC)O/C(=C\Cl)c1cc(Cl)c(Cl)cc1Cl | inactive
36 | Brc1ccc(Oc2ccc(Br)cc2Br)c(Br)c1 | inactive

test: Caspase-3/7 induction in HepG2 cells by small molecules, qHTS assay (AID 1346978); conditions: HepG2 caspase-3/7 activation, Caspase-Glo luminescence, 17 h; series mostly up to 92.4 µM; further: nearly all actives have a fitted effect of over 15% in size
Method in brief: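 Caspase-3/7 induction was measured by Caspase-Glo 3/7 luminescence (30 min, room temperature) after a 17 hr compound exposure of wild-type HepG2 cells seeded at 2,000 per well and pre-incubated 5 hr.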

Row | Compound | Potency
37 | C[C@@H]1CC2=CC(=O)CC[C@@H]2[C@H]2CC[C@@]3(C)[C@@H](CC[C@]3(C)O)[C@@H]21 | inactive
38 | CNC(=O)Oc1cc(C)cc(C(C)C)c1 | inactive
39 | C[C@]12CC[C@H]3[C@@H](CCC4=CC(=O)CC[C@@H]43)[C@@H]1CC[C@@H]2OC(=O)CCc1ccco1 | inactive
40 | CC(Cc1ccc2c(c1)OCO2)NO (configuration not stated) | inactive
41 | CCO/N=C(\CC)C1=C(O)CC(c2c(C)cc(C)cc2C)CC1=O (configuration not stated) | inactive
42 | COP(=S)(OC)Oc1ccc([N+](=O)[O-])c(C)c1 | inactive
43 | COP(=S)(OC)Oc1nc(Cl)c(Cl)cc1Cl | inactive
44 | CC(=O)C(Cl)C(=O)N(C)C (configuration not stated) | inactive
45 | c1ccc2c(c1)cc1ccc3cccc4ccc2c1c34 | 6.99 µM (active)
46 | CCOP(=S)(OCC)SC(CCl)N1C(=O)c2ccccc2C1=O (configuration not stated) | inactive
47 | COC(=O)c1cc(Oc2ccc(Cl)cc2Cl)ccc1[N+](=O)[O-] | inactive
48 | O=[N+]([O-])[O-].[Tl+] | inactive
49 | CN1CCc2cc3c(cc2C1O)OCO3 (configuration not stated) | inactive
50 | CC(C)=CC1C(C(=O)OC(C#N)c2cccc(Oc3ccccc3)c2)C1(C)C (configuration not stated) | inactive
51 | N#Cc1c2ccccc2cc2ccccc12 | inactive
52 | CC1(C)C(C=C(Cl)Cl)C1C(=O)OC(C#N)c1ccc(F)c(Oc2ccccc2)c1 (configuration not stated) | inactive

Row | Compound | Potency
53 | CCCCC/C=C\C/C=C\C/C=C\C/C=C\CCCC(=O)NCC(=O)O | inactive
54 | CSC(=O)c1c(C(F)F)nc(C(F)(F)F)c(C(=O)SC)c1CC(C)C | inactive
55 | Nc1nc(N)c(N)c(N)n1 | inactive
56 | Nc1ccc(Cl)cc1C(=O)c1ccccc1F | inactive
57 | CCc1cccc(C)c1N(C(=O)CCl)[C@@H](C)COC | inactive
58 | CC#C[C@]1(O)CC[C@H]2[C@@H]3C[C@H](C)C4=CC(=O)CC[C@]4(C)[C@H]3CC[C@@]21C | inactive
59 | ClC1=C(Cl)[C@]2(Cl)[C@H]3[C@H]([C@@H]4C=C[C@H]3C4)[C@@]1(Cl)C2(Cl)Cl | inactive
60 | CCOC(=O)CCN(SN(C)C(=O)Oc1cccc2c1OC(C)(C)C2)C(C)C | inactive
61 | COc1ccc2[nH]cc(CCN(C(C)C)C(C)C)c2c1 | inactive
62 | CCC(C)Nc1c([N+](=O)[O-])cc(C(C)(C)C)cc1[N+](=O)[O-] (configuration not stated) | inactive
63 | Cc1c([N+](=O)[O-])c(C)c([N+](=O)[O-])c(C(C)(C)C)c1[N+](=O)[O-] | inactive
64 | Oc1cc(Cl)c(Cl)c(Cl)c1Cl | inactive
65 | Oc1cc(Cl)cc(Cl)c1 | inactive
66 | COP(=O)(OC)O/C(=C\Cl)c1cc(Cl)c(Cl)cc1Cl | inactive
67 | Brc1ccc(Oc2ccc(Br)cc2Br)c(Br)c1 | inactive
